# Residue numbers refer to the chain shown, from its start.
# Experiments:
# Assay in all cases: PBM; 200 nM protein, PBS
# Settings in all cases: dsDNA, one strand shown
# [1] = target: T1, NKX2-4 (Homo sapiens, UniProt Q9H2Z4 175-261, P217L)
# T1 sequence: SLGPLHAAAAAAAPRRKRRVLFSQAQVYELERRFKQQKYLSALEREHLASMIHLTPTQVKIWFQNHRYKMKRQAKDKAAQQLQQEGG
# [2] = target: T2, NKX2-4 (Homo sapiens, UniProt Q9H2Z4 175-261, T231S)
# T2 sequence: T1 sequence with L43P, T57S
# [3] = target: T3, NKX2-4 (Homo sapiens, UniProt Q9H2Z4 175-261)
# T3 sequence: T1 sequence with L43P
# [4] = target: T4, NKX2-4 (Homo sapiens, UniProt Q9H2Z4 175-261, R246Q)
# T4 sequence: T1 sequence with L43P, R72Q
# [5] = target: T5, NKX2-6 (Homo sapiens, UniProt A6NCS4 118-204, R150C)
# T5 sequence: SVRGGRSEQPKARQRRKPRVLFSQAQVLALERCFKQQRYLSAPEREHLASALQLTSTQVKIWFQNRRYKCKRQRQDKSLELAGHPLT
# [6] = target: PITX2 (Homo sapiens, UniProt Q99697 72-157)
# [7] = target: T6, SIX6 (Homo sapiens, UniProt O95475 114-200, T165P)
# T6 sequence: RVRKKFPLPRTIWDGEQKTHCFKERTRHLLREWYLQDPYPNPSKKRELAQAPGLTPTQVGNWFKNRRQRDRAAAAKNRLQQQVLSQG
# [8] = target: CRX (Homo sapiens, UniProt O43186 26-111)
# [9] = target: CRX (Homo sapiens, UniProt O43186 26-111, E42D)
# [10] = target: T7, NKX2-6 (Homo sapiens, UniProt A6NCS4 118-204)
# T7 sequence: T5 sequence with C33R
# CRX (Homo sapiens, UniProt O43186 26-111, E42D), sequence (O43186 26-111 E42D): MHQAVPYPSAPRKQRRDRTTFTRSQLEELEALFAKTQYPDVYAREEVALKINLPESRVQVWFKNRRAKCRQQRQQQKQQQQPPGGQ
# CRX (Homo sapiens, UniProt O43186 26-111), sequence (O43186 26-111): as the sequence (O43186 26-111 E42D) above, with D17E counted along it
sequence,measurement,setting,value
CCCCGGCG,binding signal,[1],"9.5 upbm affinity estimate (log intensity, higher = more binding, comparable within an allelic series)"
same,binding signal,[2],"9.48 upbm affinity estimate (log intensity, higher = more binding, comparable within an allelic series)"
same,binding signal,[3],"9.57 upbm affinity estimate (log intensity, higher = more binding, comparable within an allelic series)"
same,binding signal,[4],"9.55 upbm affinity estimate (log intensity, higher = more binding, comparable within an allelic series)"
GGCAGGCC,binding signal,[5],"9.24 upbm affinity estimate (log intensity, higher = more binding, comparable within an allelic series)"
AATTAATC,binding signal,[6],"12.4 upbm affinity estimate (log intensity, higher = more binding, comparable within an allelic series)"
CCAGGTCC,binding signal,[7],"8.71 upbm affinity estimate (log intensity, higher = more binding, comparable within an allelic series)"
GAGGGGGC,binding signal,[8],"8.07 upbm affinity estimate (log intensity, higher = more binding, comparable within an allelic series)"
same,binding signal,[9],"8.05 upbm affinity estimate (log intensity, higher = more binding, comparable within an allelic series)"
GGAGCGCA,binding signal,[7],"8.9 upbm affinity estimate (log intensity, higher = more binding, comparable within an allelic series)"
AATTAGTG,binding signal,[10],"11.9 upbm affinity estimate (log intensity, higher = more binding, comparable within an allelic series)"
ATTAATGC,binding signal,[8],"11.9 upbm affinity estimate (log intensity, higher = more binding, comparable within an allelic series)"
same,binding signal,[9],"11.7 upbm affinity estimate (log intensity, higher = more binding, comparable within an allelic series)"
